These results are taken from PubChem BioAssay AID588726 (The Scripps Research Institute Molecular Screening Center, 2011).

Among all 360,000 compounds or so, about 8,200 (2.3%) were called active. The sample holds actives, similar compounds and a random draw of the others, so the mix is not that of the screen. Unmarked numbers belong to inactive results. Cut-off read from the data, not from the text of the source: active = inhibition above about 27%; inactive = the rest.

The assay deals with Fructose-bisphosphate aldolase (Mycobacterium tuberculosis (strain ATCC 25618 / H37Rv)) (UniProt P9WQA3). The assay can be described thus: Mtb FBA enzyme inhibitors, primary screen, biochemical, fluorescence, strain H37Rv (AID 588726).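 Note: 0% = vehicle and 100% = reference inhibitor.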 The conditions noted are these: purified M. tuberculosis FBA, fluorescence read-out, at 1 µM, stronger effect = higher value.
Chain of Fructose-bisphosphate aldolase (Mycobacterium tuberculosis (strain ATCC 25618 / H37Rv)) (P9WQA3 whole entry, looked up): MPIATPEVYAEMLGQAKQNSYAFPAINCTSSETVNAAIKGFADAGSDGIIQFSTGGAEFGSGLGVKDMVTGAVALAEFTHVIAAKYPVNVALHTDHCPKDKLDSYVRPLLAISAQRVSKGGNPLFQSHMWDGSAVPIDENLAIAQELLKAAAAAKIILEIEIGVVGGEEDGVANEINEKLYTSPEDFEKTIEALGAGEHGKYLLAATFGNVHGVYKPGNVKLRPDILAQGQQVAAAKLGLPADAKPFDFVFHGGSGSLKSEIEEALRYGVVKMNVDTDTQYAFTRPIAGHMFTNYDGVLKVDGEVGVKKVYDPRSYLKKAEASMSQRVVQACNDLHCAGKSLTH
`CCc1ccc(OCC(=O)OCC(=O)c2c(N)n(C)c(=O)n(C)c2=O)cc1`: the inhibition was 3.53%.

In the case of `O=S(=O)(Nc1ccc2[nH]ncc2c1)c1ccccc1Cl`, the inhibition is -2.11%.

`COc1ccc(/C=C/C(=O)NC(=S)NN2CCCCC2c2cccnc2)cc1` (stereo not drawn): the inhibition is 1.24%.

Turning to `c1cnc(NC2C3CC4CC(C3)CC2C4)nc1` (stereo not drawn), the inhibition is 1.67%.

On to `CCOC(=O)N1CCC(NC(=O)c2cnn3ccccc23)CC1`, for which the inhibition is 30.3% (active).

Turning to `CCc1cc(=O)oc2c(C)c(OCC(=O)NCCN3CCOCC3)ccc12`, the inhibition is 18%.

Turning to `COC(=O)c1c(-c2cccs2)csc1NC(=O)CSc1ncnc2sc(C)c(C)c12`, the inhibition was 1.16%.

Turning to `C/C(O)=C\c1nc(=O)c2c(C)cc(C)nc2n1-c1ccccc1`, the inhibition was 4.59%.

Turning to `CCOC(=O)C1CCN(C(=O)COc2cccc3ccccc23)CC1`, the inhibition was -4.37%.

Regarding `O=C1NC(c2cccc(Cl)c2)Nc2ccccc21` (stereo not drawn), the inhibition is 30.3% (active).

On to `CCCCNC(=O)N1CCCC(N(C)CCc2ccc(OC)c(OC)c2)C1` (stereo not drawn), for which the inhibition is 3%.

Take `CCOc1ccc(CCNC(=O)COC(=O)c2c(OC)cccc2OC)cc1OCC`: the inhibition was -0.8%.

As to `O=C(NNC(=S)NC1CC2CCC1C2)c1ccc(Cl)cc1` (stereo not drawn), the inhibition was -1.27%.

On to `COC[C@@H]1NS(=O)(=O)c2ccc(Br)cc2O[C@H]1c1ccccc1`, for which the inhibition was -2.58%.

As to `CN(C)CCCNC(=O)c1ccc2[nH]c3ccccc3c2c1`, the inhibition was 34.9% (active).

`Cn1c(CCc2ccccc2)nnc1SCC(N)=O`: the inhibition is -0.79%.

On to `CCN1CCCC1CNC(=O)c1ccc2c(c1)NC(=O)/C(=C\c1ccccc1F)S2` (stereo not drawn), for which the inhibition was -6.09%.

Take `Cc1ccc(CCCOC(=O)C[N+]2(C)CCCC2)cc1`: the inhibition was 2.21%.

As for `N#Cc1cccc(NC(=O)CCC2CCCC2)c1`, the inhibition was -3.71%.

As to `COc1ccc(S(=O)(=O)N2CCC(C(=O)NCCC(=O)NCCc3cccc(F)c3)CC2)cc1`, the inhibition was 3.06%.

For the molecule `O=C(N/C(=C\c1ccc([N+](=O)[O-])cc1)C(=O)N1CCOCC1)c1cccc(Br)c1`, the inhibition is -1.01%.

Turning to `COc1ccc(CNC(=O)c2ccc3oc(C(C)C)nc3c2)cc1`, the inhibition is 0.16%.

For the molecule `COc1ccc(OC)c(S(=O)(=O)Nc2ccccc2F)c1`, the inhibition is -2.78%.

As to `CCN(CC)CCCNC(=S)N(CCO)Cc1cc2cc3c(cc2[nH]c1=O)OCO3`, the inhibition was 13.2%.

Turning to `Cc1ccc(-n2c(SCC(=O)N3CCC(C(=O)O)CC3)nc3ccccc3c2=O)cc1C`, the inhibition was -6.87%.

In the case of `Cc1ccc2[nH]c(=O)c(COC(=O)c3ccccn3)cc2c1`, the inhibition is 1.82%.

On to `Nc1nc2n(n1)C(c1ccco1)CC(c1ccc(Cl)c(Cl)c1)N2` (stereo not drawn), for which the inhibition is 30.1% (active).

Turning to `CCN(C(=O)COC(=O)c1ccc(COc2ccc3c(C)cc(=O)oc3c2)cc1)C1CCS(=O)(=O)C1` (stereo not drawn), the inhibition was 44.6% (active).

For the molecule `C=CCc1c(C)nc2cc(-c3ccccc3)[nH]n2c1=O`, the inhibition was 33.2% (active).

As for `CCOC(=O)CCCCCC(=O)Nc1ccc2c(c1)CC(=O)N([C@@H](C)CO)C[C@H](C)[C@@H](CN(C)Cc1ccccc1)O2`, the inhibition is 1.41%.

Consider `CCCCCn1c(=O)[nH]c2cc(C(=O)NCCCN3CCCCC3C)ccc2c1=O` (stereo not drawn), for which the inhibition is 114% (active).

As for `C/C(=N\NC(=O)c1cc(-c2ccc(O)cc2)nc2ccccc12)c1cccnc1`, the inhibition is 0.88%.

In the case of `Cc1ccc(OCC(=O)NC(C)c2ccccc2)c([N+](=O)[O-])n1` (stereo not drawn), the inhibition is -3.72%.

Turning to `O=C(O)c1cccnc1Sc1ncnc2sc3c(c12)CCC3`, the inhibition was 53.6% (active).

`CCN1C(=O)N[C@@H](c2ccccc2)[C@H](C(C)=O)[C@H]1C`: the inhibition was 1.5%.

`COCc1cc(=O)oc2cc(NS(=O)(=O)c3ccc(C)cc3)ccc12`: the inhibition is 62.4% (active).

With `Fc1ccc(N2N=C(c3cccs3)CC2c2ccco2)c(F)c1` (stereo not drawn), the inhibition was 102% (active).

Turning to `O=C(c1c(F)cccc1F)N1CCN(c2ncc(Br)cn2)CC1`, the inhibition was -0.3%.

`Cc1cc(C)nc(Nc2n[nH]c(-c3ccccc3N)n2)n1`: the inhibition is 15.2%.

Take `COc1ccc(C(=O)OCC(=O)Nc2ccc3[nH]c(=O)[nH]c3c2)c(OC)c1OC`: the inhibition was 5.97%.

With `COc1ccc(C2CC(c3cccs3)=NN2c2nc(C)c(C(C)=O)s2)cc1OC` (stereo not drawn), the inhibition is 16.3%.

Regarding `c1cnc(N2CCN(c3ccc4ccccc4n3)CC2)nc1`, the inhibition was 2.95%.

As for `COc1cccc(CNC(=O)C(=O)NCCC2CCCCN2S(=O)(=O)c2ccc(C)cc2)c1` (stereo not drawn), the inhibition was 1.18%.

With `COc1ccc2[nH]c3c(=O)n(Cc4ccco4)cnc3c2c1`, the inhibition was 97.5% (active).

Regarding `CCc1cccc(C)c1NC(=O)COC(=O)Cc1ccsc1`, the inhibition was 4.93%.

In the case of `O=C1CC(Cc2ccc(Cl)cc2)C(=O)N1c1cc(Cl)ccn1` (stereo not drawn), the inhibition was -3.99%.

Take `Cc1cc(Cl)ccc1OCCCC(=O)NCc1ccccn1`: the inhibition was 1.44%.

Consider `CCCc1nc2oc3c(OCC)ncnc3c2c2c1COC(C)(C)C2`, for which the inhibition is -1.08%.

As for `Cn1c(=O)c(C(=O)Nc2ncccn2)c(O)c2ccccc21`, the inhibition is 7.7%.

Regarding `OCC(O)CN(c1ccccc1)c1ccccc1` (stereo not drawn), the inhibition is 5.53%.

Take `O=C(Cc1ccc(Br)cc1)NCCN1CCOCC1`: the inhibition was 1.41%.

Take `O=c1c2ccccc2nc(-c2ccccc2)n1-c1ccccn1`: the inhibition is -4.31%.

Regarding `COc1ccccc1CN(C)C(=O)c1cc2ccccc2o1`, the inhibition is 2.4%.

In the case of `O=C(NNC(=O)c1ccco1)Nc1ccccc1`, the inhibition was -0.74%.

As for `Cc1cc(=O)[nH]c(SCc2ccc(Cl)cc2)n1`, the inhibition was 0.44%.

Take `CCn1c(=N)c(S(=O)(=O)c2ccc(F)cc2)cc2c(=O)n3ccccc3nc21`: the inhibition was 20.8%.

For `c1cc(-c2ccc3[nH]ccc3c2)n2ccnc2c1`, the inhibition was 81.5% (active).

For the molecule `CCCc1cc(=O)oc2c(C)c(OC(C)C(=O)NCC(O)c3ccccc3)ccc12` (stereo not drawn), the inhibition is 18.1%.

Regarding `O=C(O)CSc1nccn1-c1cccc(Cl)c1`, the inhibition is 3.31%.

With `CN1CCN(CCCNC(=O)c2ccc(/C=C3\Oc4ccccc4N(Cc4ccc(Cl)cc4)C3=O)cc2)CC1`, the inhibition is 80.8% (active).

For `Cc1cc(=O)oc2cc(OC(C)C(=O)NCCc3ccc(S(N)(=O)=O)cc3)ccc12` (stereo not drawn), the inhibition was 20.4%.

On to `Cc1ccccc1CCN(CC(=O)NC1CCCCC1)C(=O)c1csnn1`, for which the inhibition was -2.02%.

On to `Cc1c(C)n2c(SCC(=O)N3CCCC3)nnc2[nH]c1=O`, for which the inhibition was -0.46%.

In the case of `CCCCNCc1ccc(SC)cc1`, the inhibition is -1.81%.

Regarding `COc1ccccc1N1N=C(c2cccs2)CC1c1ccccc1` (stereo not drawn), the inhibition is 39.5% (active).

Turning to `COc1cccc(NC(=O)[C@H](Cc2c[nH]c3ccccc23)NC(=O)[C@@H]2Cc3ccccc3CN2)c1`, the inhibition was 10.6%.

As to `COc1ccc(-c2ccc(CCC(=O)O)n2-c2ccc(O)cc2)cc1`, the inhibition was -1.15%.

Take `O=C1COc2ccc(NC(=O)N3CCN(c4ccc(F)cc4)CC3)cc2N1`: the inhibition is 1.24%.

On to `Cc1ccc(S(=O)(=O)N2CC(=O)Nc3ccccc32)cc1C`, for which the inhibition is -0.25%.

Take `CCN(c1ccccc1)S(=O)(=O)c1ccc(NC(=O)C(C)(C)C)cc1`: the inhibition was 0.11%.

Take `CN(C)c1ccnc(Nc2ccc(F)cc2)c1C#N`: the inhibition is -3.67%.

With `O=C(NC1CC1)C(Cc1ccccc1)NS(=O)(=O)c1ccccc1F` (stereo not drawn), the inhibition is 2.61%.

Turning to `CCC(O)C1CCN(Cc2cn(-c3ccc(OC)cc3)nc2-c2cccc(F)c2)CC1` (stereo not drawn), the inhibition was 23.7%.

For the molecule `COCc1c(C(=O)OCC(=O)Nc2ccc(OC(F)F)cc2)oc2ccccc12`, the inhibition is 1.74%.

On to `COc1ccc(-c2c(C(C)=O)c(C)nc3sc4c(=O)n(-c5ccc(C)cc5)nnc4c23)cc1`, for which the inhibition was 3.94%.

For `CC1(C)O[C@@H]2[C@H](O1)[C@@H](CO)O[C@H]2n1c(N2CCCCC2)nc2c(N)ncnc21`, the inhibition was 0.56%.

Consider `CN1C[C@@H](CO)O[C@@H](n2cnc3c(N4CCN(CCO)CC4)ncnc32)C1`, for which the inhibition was -1.44%.

For `COC(=O)c1c(C)c(C)nc(N)c1C#N`, the inhibition was 82.5% (active).

Take `COc1cc(C(=O)NCc2nnc(SCC(=O)Nc3nc4ccc(C)cc4s3)o2)cc(OC)c1OC`: the inhibition was 1.7%.

`C=CCn1c(C(C)NC(=O)CC)nc2ccccc21` (stereo not drawn): the inhibition was 3.68%.

For the molecule `CC(C)n1c(NCc2c[nH]c3ccccc23)nc2ccccc21`, the inhibition is 1.92%.

On to `Cc1oc(-c2ccccc2F)nc1CS(=O)CC(=O)NCCN1CCCCC1C` (stereo not drawn), for which the inhibition was -1.66%.

In the case of `COc1ccc(CCNC(=O)Nc2ccc3c(c2)c(=O)n(C)n3C)cc1OC`, the inhibition was 156% (active).

Regarding `O=C(NCCc1ccccc1)C(=O)NCC1OCCN1S(=O)(=O)c1cccs1` (stereo not drawn), the inhibition was 0.89%.

For the molecule `Cc1cc(C)c2[nH]c(=O)c(CN(Cc3ccccc3)C(=S)NCCCN(C)C)cc2c1`, the inhibition was 5.66%.

As for `Cc1c(CCC(=O)O)c(=O)oc2cc(OCc3ccc(Br)cc3)ccc12`, the inhibition was 46.6% (active).

For `CCN(CC)CCNCc1ccc(OCc2ccc(Cl)nc2)c(OC)c1`, the inhibition was -0.85%.

Take `Cc1cc(OCC(=O)NCC(O)c2ccccc2)c2c(C)c(C)c(=O)oc2c1` (stereo not drawn): the inhibition is 66.1% (active).

Turning to `CC(C)CCNC(=O)CC1C(=O)N(Cc2ccccc2)C(C)c2nc3ccccc3n21` (stereo not drawn), the inhibition was -2.2%.

For `COc1ccc2c(CC(=O)OCC(=O)Nc3ccccc3[N+](=O)[O-])coc2c1`, the inhibition is 2.62%.

Regarding `O=S(=O)(c1ccc(Cl)s1)N1CCC2(CC1)OCCO2`, the inhibition was 0.69%.

Turning to `O=C(NC1CCCC1)C(c1ccccn1)N(C(=O)c1csnn1)C1CCCC1` (stereo not drawn), the inhibition is 2.16%.

`O=C(Nc1ccc(Cl)cn1)c1ccccc1-c1ccccc1`: the inhibition is -2.1%.

The term inhibition denotes the drop in the measured response relative to a control, in per cent.
